Bioassay records (PubChem BioAssay)
Hits are enriched below; roughly 3.1% of the tested compounds scored in any of these assays.
PLK1 PBD block: PLK1 (human) polo-box domain binding inhibition; Plk1 PBD binding of FITC phosphopeptide, fluorescence polarization; Potency, µM, without a hit: max response, negative = inhibition, most hits filed as inhibitors; actives 2.8% (n = 360,000); AID 720504; also: series mostly up to about 57 µM; % is scaled to controls: 0 for no effect and ±100 for the full control effect; nearly all actives have a fitted effect of over 65% in size
Target sequence (P53350 whole entry, looked up, the tested form may be a part): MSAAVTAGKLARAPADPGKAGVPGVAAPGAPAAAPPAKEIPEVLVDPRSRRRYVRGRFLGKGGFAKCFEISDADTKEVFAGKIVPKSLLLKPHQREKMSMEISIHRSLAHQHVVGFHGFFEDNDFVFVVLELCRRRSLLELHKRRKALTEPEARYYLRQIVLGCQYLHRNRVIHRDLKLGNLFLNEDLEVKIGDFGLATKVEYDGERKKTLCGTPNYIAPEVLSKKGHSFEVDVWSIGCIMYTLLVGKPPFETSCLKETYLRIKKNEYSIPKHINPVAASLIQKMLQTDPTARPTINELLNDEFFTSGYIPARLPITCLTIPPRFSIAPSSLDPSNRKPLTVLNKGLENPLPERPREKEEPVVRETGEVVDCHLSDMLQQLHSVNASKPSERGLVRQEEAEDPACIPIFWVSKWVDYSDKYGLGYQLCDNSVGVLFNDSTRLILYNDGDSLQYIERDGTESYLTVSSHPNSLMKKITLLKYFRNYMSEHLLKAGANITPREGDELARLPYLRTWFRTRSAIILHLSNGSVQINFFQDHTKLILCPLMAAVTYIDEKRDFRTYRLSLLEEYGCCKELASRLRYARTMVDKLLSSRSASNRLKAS
TDP1 inh: TDP1 (human) enzyme inhibition; Q9NUW8; recombinant TDP1, AlphaScreen DNA substrate cleavage; Potency, µM (top dose mostly 130 µM), inactives show at the top dose activity change, negative = inhibition, actives largely listed as inhibitors; actives 0.28% (n = 350,000); also: % is scaled to controls: 0 for no effect and ±100 for the full control effect; nearly all actives have a fitted effect of over 40% in size
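AlphaScreen read-out: signal falls as enzyme removes the 3' tyrosine-FITC from a 5'-biotinylated DNA oligo (15 nM, 5 min, RT). Enzyme was E. coli-made recombinant Tdp1 at 1 nM, exposed to compound for 15 min beforehand; beads 10 ug/ml, 10 min.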
Tb PFK inh: T. brucei PFK enzyme inhibition. T. brucei PFK, ADP-Glo luminescence. O15648. actives 0.17% (n = 330,000). Potency, µM (series often up to 57.5 µM), without a hit: at the top dose activity, negative = inhibition, usual class: inhibitors;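 also: 0% = uninhibited 1x PFK enzyme wells and -100% = no-enzyme wells; nearly all actives have a fitted effect of over 60% in size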
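Compounds were pin-transferred as a titration series up to 57 uM into substrate buffer (0.5 mM F6P, 0.1 mM ATP, pH 8.0), then 1.25 nM PFK was added and reactions ran 45 min before ADP-Glo detection.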
S-ASM inh: blocks human secretory acid sphingomyelinase; P17405; placental ASM, HMU-PC fluorogenic substrate, 60 min; Potency, µM (titrated, usually from 57.5 µM), for the others: at the top dose activity change, negative = inhibition, most hits filed as inhibitors; actives 0.006% (n = 340,000); AID 504937
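Human placenta-derived ASM enzyme was preincubated with compound for 10 minutes at room temperature, then given fluorogenic substrate HMU-PC0 (9 uM final) for 60 minutes at 37 °C; a pH 10 stop preceded fluorescence reading at Ex 386/Em 447 nm.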
VDR inhibitor: vitamin D3 receptor (human) inhibition; P11473; VDR-SRC2-3 peptide fluorescence polarization, 2 h; Potency, µM, without a hit: max response, negative = inhibition, usual class: inhibitors; actives 0.93% (n = 400,000); AID 504847; also: % is scaled to controls: 0 for no effect and ±100 for the full control effect
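Fluorescence polarization assay of small-molecule disruption of VDR binding to coregulator peptide SRC2-3. Compounds and controls pin-transferred, then read after 2 h incubation at ambient room temperature.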
Pin1 inhibitor: inhibitors of human Pin1; Q13526; Pin1 FP peptide displacement, HiFluor488, 10 min; Potency, µM (highest dose often 115 µM), inactives show top-dose activity, negative = inhibition, usual class: inhibitors; actives 0.009% (n = 390,000); AID 504891; active = well fitted inhibition curve with a large enough effect in the polarisation, with a control signal flat, not every such curve was filed as active; inconclusive = small, poorly fitted or top-dose-only effect, or effect the other way, or a change in a side signal; inactive = no such curve, though single readings can be large or run the other way; the % refers to the polarisation; also: % is scaled to controls: 0 for no effect and ±100 for the full control effect
* = called active by the depositor; i = inactive; ? = inconclusive; / = no result shown; [ ] = another dose, or the depositor's remark. Unless noted, calls follow the shape of the dose curve; as a rule, active = well fitted curve in the direction sought with a large enough effect; inconclusive = small, poorly fitted or top-dose-only effect, or another doubt; inactive = no such curve, though single readings can be large; an effect the other way counts as inactive or inconclusive. Potency is read from the fitted curve at half-maximal effect.

SMILES	PLK1 PBD block	TDP1 inh	Tb PFK inh	S-ASM inh	VDR inhibitor	Pin1 inhibitor
Cc1ccc(C2C(C#N)=C(N)Oc3n[nH]c(-c4cccnc4)c32)o1 (stereo unspecified)	?	5%	19%	2%	-3%	-8%
COc1ccccc1NC(=S)NNC(=S)Nc1ccc(OC(F)F)cc1	24µM*	4%	0%	-1%	?	-13%
CCc1ccc(C(=O)NC(CCSC)C(=O)OC)cc1 (stereo unspecified)	0%	3%	0%	-2%	-1%	0%
COc1ccc2nc(N3CCCCC3)c(C#N)cc2c1	-27%	40µM*	1%	76%	16%	?
O=S(=O)(Nc1ccc(O)c2ccccc12)c1cccs1	12µM*	/	6%	-2%	?	4%
Cn1ncc2c(NCc3ccc(Cl)cc3)ncnc21	/	8%	/	/	10%	-2%
c1ccc(CNCc2nnc(-c3cc4ccccc4[nH]3)o2)cc1	/	0%	/	/	/	-5%
O=C(Nc1ccccc1)c1cccc(C(=O)Nc2ccccc2)n1	-1%	2%	-1%	-1%	12%	-1%
CCc1nnc(SCc2cc(C)ccc2C)c2cc3sc(C)cc3n12	/	0%	/	/	0%	-15%
O=C1C(=Cc2cccs2)C(=O)c2ccccc21	8.4µM*	3%	13%	2%	8%	-1%
Cc1ccc(S(=O)(=O)NCC(c2ccc(N(C)C)cc2)N2CCc3ccccc32)cc1C (stereo unspecified)	/	14%	/	/	0%	-1%
CCC(C(=O)Nc1nc(C)cs1)c1ccccc1 (stereo unspecified)	27µM*	2%	20%	0%	?	-1%
COCCCc1cc(F)c(S(=O)(=O)N2CCN(S(=O)(=O)c3ccc4c(c3)OCCO4)CC2)cc1F	/	1%	/	/	/	-2%
CC(=O)OCC(NC(=O)C(CCCCNC(=O)OCc1ccccc1)NC(=O)OC(C)(C)C)C1OC(n2cc(F)c(=O)[nH]c2=O)C(OC(C)=O)C1OC(C)=O (stereo unspecified)	/	9%	/	/	-19%	1%
COc1ccc(C(=O)NCC2(c3ccccc3)CCOCC2)cc1[N+](=O)[O-]	12µM*	0%	-1%	3%	?	0%
CC(=O)Nc1cc(NC(C)=O)cc(C(=O)OCC(=O)N(c2ccccc2)C2CCS(=O)(=O)C2)c1 (stereo unspecified)	3%	45µM*	?	8%	-4%	?
CCCCCCCCCCCCCCCC(=O)C1=C(O)C(CO)OC1=O (stereo unspecified)	/	21%	/	/	14µM*	/
O=C(NCCOCCn1c(=O)oc2ccccc21)Nc1ccc(F)cc1F	/	5%	/	/	0%	-9%
COc1cc(OC)c(NS(=O)(=O)c2ccc3c(c2)CCCN3C(C)=O)cc1Cl	/	3%	/	/	-1%	3%
Cc1ccc2nc(N)[nH]c(=O)c2c1Sc1ccncc1	/	/	/	/	-1%	/
CCC(CC)c1nnc(NC(=O)CCS(=O)(=O)Cc2ccccc2)s1	24µM*	11%	-21%	2%	-6%	6%
COc1ccc(-c2csc(NC(=O)CSc3nc4ccccc4c(=O)[nH]3)n2)cc1	-14%	79µM*	-10%	-5%	10%	109%
COc1cc(C2NC(=O)C(C#N)=C(Nc3cccc(C)c3)S2)ccc1O (stereo unspecified)	?	3%	2%	-2%	32µM*	5%
Cc1ccccc1NS(=O)(=O)c1ccc2[nH]cc(C(=O)NC3CCCCC3)c(=O)c2c1	/	25µM*	-11%	/	-4%	20%
CCOC(=O)CNS(=O)(=O)c1ccc(F)cc1Br	/	4%	/	/	4%	3%
SMILES	PLK1 PBD block	TDP1 inh	Tb PFK inh	S-ASM inh	VDR inhibitor	Pin1 inhibitor
COc1cc(F)c(S(=O)(=O)N2CCN(S(=O)(=O)c3cccc(NC(C)=O)c3)CC2)c(F)c1	/	2%	/	/	/	5%
COc1cc(F)c(S(=O)(=O)N2CCN(S(=O)(=O)c3ccc(NC(C)=O)cc3)CC2)c(F)c1	/	0%	/	/	/	4%
CN(C)C(CNC(=O)C1CCN(S(=O)(=O)c2ccccc2)CC1)c1ccccc1 (stereo unspecified)	34µM*	-1%	3%	-1%	-16%	2%
CC[C@H](C)[C@H](NC(=O)[C@H](C)NC(=O)CNC(=O)[C@H](CCCN=C(N)N)NC(=O)[C@H](C)NC(=O)[C@H](CC(C)C)NC(=O)[C@H](CCC(=O)O)NC(=O)[C@H](CC(C)C)NC(=O)[C@H](C)NC(=O)[C@@H](N)CCC(=O)O)C(=O)N[C@@H](Cc1ccccc1)C(=O)N[C@@H](CCC(N)=O)C(=O)N[C@@H](C)C(=O)O	/	6%	/	/	-4%	/
CSc1nc(C)c(C(=O)C[n+]2ccccc2C)cc1C#N	15µM*	3%	1%	-1%	-16%	0%
Cc1cccc(OCC(=O)Nc2nc(-c3ccncc3)cs2)c1	4%	-2%	-3%	-1%	-6%	7%
CCCS(=O)(=O)Nc1cc(-c2cn3cccc(C)c3n2)ccc1C	/	0%	/	/	8%	-10%
Cc1cc2ccccc2nc1SCC(=O)NC1CCCCC1	2%	6%	0%	-1%	-3%	17%
Cc1ccccc1N(C(=O)c1csnn1)C(C(=O)NC(C)(C)C)c1cccs1 (stereo unspecified)	8.4µM*	3%	7%	3%	?	-15%
CN(C)c1ccc(C(=O)C(=O)N2CCN(c3ccccc3)CC2)cc1	-3%	/	/	/	/	/
CCN(c1ccc(OC)cc1)S(=O)(=O)c1ccc2[nH]c3c(c2c1)CCCCC3	/	5%	/	/	4%	26%
O=[N+]([O-])c1cccnc1Oc1ccccc1F	3%	4%	-2%	3%	-11%	7%
C=C1C(=O)C=C2CN(C(=O)c3ccccc3)[C@@](Cc3ccc(F)cc3)(C(=O)OC)[C@@H]12	17µM*	4%	6%	-2%	?	25%
Cc1ccc2c(c1)sc1nc(-c3cc4cc(Cl)ccc4oc3=O)cn12	/	3%	/	/	10%	-3%
